Results taken from PubChem BioAssay (NCI).
This is part of a sample that, as a whole, favours compounds with a hit. Of some 79,000 tested, about 15% had one in any assay. Active and inactive are the calls of the source. No stated cut-off is given here; in the data, active means growth inhibition above about 70%; inactive means the rest.

Tests used:
[1] = NCI Yeast Anticancer Drug Screen. Data for the wt2 strain (AID 169);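 further: 0% = growth of vehicle-treated yeast cultures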; conditions: S. cerevisiae wt2 strain growth inhibition, stronger effect = higher value
Outline: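 Treated yeast vs. vehicle-treated yeast: growth inhibition determined.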

[2] = NCI Yeast Anticancer Drug Screen. Data for the mlh1 strain (AID 171);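 further: 0% = growth of vehicle-treated control cultures of the same strain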; conditions: S. cerevisiae mlh1 strain growth inhibition, stronger effect = higher value
Outline: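 A yeast strain with a defined genetic lesion serves as the test organism. Cultures receive compound or vehicle, and growth is measured.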

[3] = NCI Yeast Anticancer Drug Screen. Data for the sgs1 strain (AID 173);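 further: 0% = growth of vehicle-only control cultures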; conditions: S. cerevisiae sgs1 mutant, stronger effect = higher value
Outline: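 A genetically defined yeast mutant is incubated with the test compound, and its growth is compared to that of the same strain given vehicle.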

[4] = NCI Yeast Anticancer Drug Screen. Data for the mlh1 rad18 strain (AID 175); conditions: S. cerevisiae mlh1 rad18 strain growth inhibition, stronger effect = higher value
Outline: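 Steps: expose repair-defective yeast to compound; measure growth; express inhibition against vehicle-treated controls.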

[5] = NCI Yeast Anticancer Drug Screen. Data for the rad18 strain (AID 177); conditions: S. cerevisiae rad18 mutant growth inhibition, stronger effect = higher value
Outline: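 Measured value is growth inhibition of a yeast strain bearing a DNA repair alteration, referenced to vehicle-treated cells.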

[6] = NCI Yeast Anticancer Drug Screen. Data for the rad52 strain (AID 147);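 further: 0% = growth of vehicle-treated control cultures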; conditions: S. cerevisiae rad52 mutant growth inhibition, stronger effect = higher value
Outline: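 Here a repair-compromised yeast strain receives each compound; its growth is then quantified and normalised to vehicle-only controls.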

[7] = NCI Yeast Anticancer Drug Screen. Data for the wt1 strain (AID 149);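 further: 0% = growth of vehicle-treated wt1 cultures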; conditions: S. cerevisiae wt1 strain (SPY 50644) growth inhibition, stronger effect = higher value
Outline: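 Yeast wt1 strain exposed to compounds; growth inhibition measured relative to vehicle-treated controls.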

[8] = NCI Yeast Anticancer Drug Screen. Data for the rad50EPP+ strain (AID 151);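 further: 0% = growth of vehicle-treated control cultures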; conditions: S. cerevisiae rad50 mutant strain, stronger effect = higher value
Outline: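 Read-out is yeast growth inhibition relative to vehicle; cells used were the rad50EPP+ strain.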

[9] = NCI Yeast Anticancer Drug Screen. Data for the mgt1 strain (AID 153); conditions: S. cerevisiae mgt1 mutant growth inhibition, stronger effect = higher value
Outline: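 Measured: inhibition of mgt1 yeast growth by compound, normalized to vehicle-treated cultures.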

[10] = NCI Yeast Anticancer Drug Screen. Data for the rad50 strain (AID 155);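 further: 0% = growth of vehicle-only cultures of the same strain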; conditions: S. cerevisiae rad50 strain growth inhibition, stronger effect = higher value
Outline: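 Yeast carrying a defined DNA repair defect were exposed to test compounds, and growth was compared with vehicle-treated controls to give percent inhibition.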

[11] = NCI Yeast Anticancer Drug Screen. Data for the mec2-1 strain (AID 157); conditions: S. cerevisiae mec2-1 strain, stronger effect = higher value
Outline: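 Using mec2-1 yeast: add compound, measure growth, express inhibition versus vehicle-treated cultures.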

[12] = NCI Yeast Anticancer Drug Screen. Data for the rad14 strain (AID 159);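 further: 0% = growth of vehicle-treated control cultures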; conditions: S. cerevisiae rad14 strain growth inhibition, stronger effect = higher value
Outline: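 Yeast cells carrying a defined DNA-repair defect were exposed to compounds, and growth inhibition was calculated relative to vehicle-treated control cultures.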

[13] = NCI Yeast Anticancer Drug Screen. Data for the sgs1 mgt1 strain (AID 161);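 further: 0% = growth of cultures given vehicle only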; conditions: S. cerevisiae sgs1 mgt1 strain, stronger effect = higher value
Outline: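 Compounds are added to genetically altered yeast, and growth is compared with cultures given vehicle alone to give percent inhibition.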

[14] = NCI Yeast Anticancer Drug Screen. Data for the CLN2oe strain (AID 163);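 further: 0% = growth of vehicle-only control cultures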; conditions: S. cerevisiae CLN2oe strain, stronger effect = higher value
Outline: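 Whole-cell yeast growth assay. A strain engineered for altered cell-cycle control received compound, and inhibition relative to vehicle-treated cultures was recorded.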

[15] = NCI Yeast Anticancer Drug Screen. Data for the cln2 rad14 strain (AID 165);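 further: 0% = growth equal to vehicle treated cultures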; conditions: S. cerevisiae cln2 rad14 strain, stronger effect = higher value
Outline: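 Yeast strain cln2 rad14, bearing defects in cell cycle control and DNA repair, serves as the test system; values reflect growth inhibition compared with vehicle.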

[16] = NCI Yeast Anticancer Drug Screen. Data for the bub3 strain (AID 167); conditions: S. cerevisiae bub3 mutant strain, stronger effect = higher value
Outline: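 Compounds were applied to a genetically altered yeast strain carrying a cell-cycle control defect. Growth inhibition was scored against vehicle-treated controls.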

[17] = at 5.0 µM (retest, dose inferred, filed as 0.5)
[18] = at 50.0 µM (retest, dose inferred, filed as 5.0)

Measured: growth inhibition

Cc1ccc2ccc3cccc4ccc1c2c34
inactive: [1]; at 1.2 µM -1% | [1]; at 3.7 µM 7% | [1]; at 11.0 µM -3% | [1]; at 33.0 µM -2% | [1]; at 100.0 µM 18% | [2]; at 1.2 µM -2% | [2]; at 3.7 µM -2% | [2]; at 11.0 µM -5% | [2]; at 33.0 µM 3% | [2]; at 100.0 µM 30% | [3]; at 1.2 µM -3% | [3]; at 3.7 µM -1% | [3]; at 11.0 µM 2% | [3]; at 33.0 µM 23% | [3]; at 100.0 µM 42% | [4]; [17] -3% | [4]; [18] 52% | [5]; at 1.2 µM -4% | [5]; at 3.7 µM 0% | [5]; at 11.0 µM 11% | [5]; at 33.0 µM 60%
active: [4]; at 50.0 µM 70.3% | [5]; at 100.0 µM 82%

CC(C)NC(=O)OCc1c(COC(=O)NC(C)C)c(-c2ccc(Cl)c(Cl)c2)n2c1CCC2
active: [9]; at 100.0 µM 76% | [12]; at 100.0 µM 84% | [13]; [18] 72% | [16]; [18] 79% | [2]; at 100.0 µM 76% | [3]; at 100.0 µM 80% | [5]; at 100.0 µM 84%
inactive: [6]; at 1.2 µM -38% | [6]; at 3.7 µM -28% | [6]; at 11.0 µM -19% | [6]; at 33.0 µM 1% | [6]; at 100.0 µM 68% | [7]; at 1.2 µM -38% | [7]; at 3.7 µM -34% | [7]; at 11.0 µM -45% | [7]; at 33.0 µM -32% | [7]; at 100.0 µM 30% | [8]; at 1.2 µM -23% | [8]; at 3.7 µM -18% | [8]; at 11.0 µM -5% | [8]; at 33.0 µM -18% | [8]; at 100.0 µM -4% | [9]; at 1.2 µM -60% | [9]; at 3.7 µM -48% | [9]; at 11.0 µM -59% | [9]; at 33.0 µM -39% | [10]; at 1.2 µM -35% | [10]; at 3.7 µM -29% | [10]; [17] 8% | [10]; at 11.0 µM -24% | [10]; at 33.0 µM 1% | [10]; [18] 44% | [10]; at 50.0 µM 58.6% | [10]; at 100.0 µM 63% | [11]; at 1.2 µM -71% | [11]; at 3.7 µM -61% | [11]; [17] -1% | [11]; at 11.0 µM -56% | [11]; at 33.0 µM -53% | [11]; [18] 8% | [11]; at 50.0 µM 47.6% | [11]; at 100.0 µM 47% | [12]; at 1.2 µM -33% | [12]; at 3.7 µM -26% | [12]; at 11.0 µM -30% | [12]; at 33.0 µM 10% | [13]; [17] 9% | [13]; at 50.0 µM 23% | [14]; at 1.2 µM 4% | [14]; at 3.7 µM 0% | [14]; at 11.0 µM 4% | [14]; at 33.0 µM 11% | [14]; at 100.0 µM 32% | [15]; [17] 23% | [15]; [18] 24% | [15]; at 50.0 µM 3.3% | [16]; at 1.2 µM -65% | [16]; at 3.7 µM -66% | [16]; [17] 18% | [16]; at 11.0 µM -69% | [16]; at 33.0 µM -34% | [16]; at 50.0 µM 17.4% | [16]; at 100.0 µM 63% | [1]; at 1.2 µM -31% | [1]; at 3.7 µM -21% | [1]; at 11.0 µM -31% | [1]; at 33.0 µM -36% | [1]; at 100.0 µM 26% | [2]; at 1.2 µM -44% | [2]; at 3.7 µM -71% | [2]; at 11.0 µM -69% | [2]; at 33.0 µM -40% | [3]; at 1.2 µM -21% | [3]; at 3.7 µM -17% | [3]; at 11.0 µM -1% | [3]; at 33.0 µM 12% | [4]; [17] 13% | [4]; [18] 68% | [4]; at 50.0 µM 69.2% | [5]; at 1.2 µM -17% | [5]; at 3.7 µM 2% | [5]; at 11.0 µM 1% | [5]; at 33.0 µM 34%
